Shown are actives, neighbours in structure and some others; about 5% of the full set was active somewhere.
PREPL inhibitor: inhibitors of human prolyl oligopeptidase-like enzyme PREPL | inhibition, % at 5.96 µM | 320,000 compounds, 0.68% hits | recombinant PREPL, fluorescence polarization activity-based probe | Q4J6C6;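 also: 0% = enzyme with DMSO and 100% = wells lacking enzyme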
Target sequence (Q4J6C6 whole entry, looked up): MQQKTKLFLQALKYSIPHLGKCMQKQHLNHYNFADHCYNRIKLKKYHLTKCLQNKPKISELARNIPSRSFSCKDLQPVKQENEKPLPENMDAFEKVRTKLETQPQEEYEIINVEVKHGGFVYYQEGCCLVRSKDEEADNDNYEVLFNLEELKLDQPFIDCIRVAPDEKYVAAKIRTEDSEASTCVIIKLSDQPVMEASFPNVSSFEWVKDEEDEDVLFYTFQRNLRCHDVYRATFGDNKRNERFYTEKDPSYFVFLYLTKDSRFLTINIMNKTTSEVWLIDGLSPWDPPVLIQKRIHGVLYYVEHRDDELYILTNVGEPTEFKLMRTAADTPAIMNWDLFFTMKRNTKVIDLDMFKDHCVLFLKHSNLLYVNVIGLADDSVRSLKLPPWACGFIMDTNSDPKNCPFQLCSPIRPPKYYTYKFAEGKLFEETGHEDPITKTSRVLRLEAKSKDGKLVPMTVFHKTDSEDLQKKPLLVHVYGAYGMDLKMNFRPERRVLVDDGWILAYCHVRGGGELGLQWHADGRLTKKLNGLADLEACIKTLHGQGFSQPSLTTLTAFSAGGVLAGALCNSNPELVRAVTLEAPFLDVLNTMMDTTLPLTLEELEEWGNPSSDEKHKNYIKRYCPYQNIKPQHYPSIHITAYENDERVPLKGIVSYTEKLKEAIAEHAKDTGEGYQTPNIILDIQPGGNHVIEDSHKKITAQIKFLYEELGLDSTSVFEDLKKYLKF
AI-2 QS mod: modulators of Vibrio harveyi AI-2 quorum sensing system | 300,000 compounds, 0.4% hits | Vibrio harveyi JMH597 AI-2 luminescence/OD600 ratio, 9 h; stronger effect = lower value; strain lacks LuxN and CqsS sensors; 0 = neutral-control median | activity change, % at 7.5 µM | AID 2094; in the data active = activity change below about -75%, passing the limit was not always enough;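 also: luminescence divided by OD600 gain over 9 h not by final OD600 alone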
CHT block: inhibitors of human choline transporter CHT; B-score at 10 µM; CHT-expressing cells, membrane potential dye, choline response; stronger effect = lower value; 310,000 compounds, 0.86% hits; Q9GZV3;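 active = B-score over 3 SD under the library average, and starting fluorescence ratio not unusually high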;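 also: choline stimulus applied at its EC90 after an EC20 pre-addition; B-score computed on integrated fluorescence ratio after choline addition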
CHT allo act: allosterically activates the human high affinity choline transporter. Q9GZV3. CHT-expressing cells, membrane potential dye, choline EC20; stronger effect = higher value; LV-AA mutant CHT in HEK293 cells. B-score at 10 µM. 310,000 compounds, 0.49% hits;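 active = initial fluorescence not abnormally high and integrated response B-score, plate-corrected, over 3 SD above library mean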
ALR inh: human ALR oxidase inhibition via reduced H2O2. P55789. purified ALR, DTT oxidation, H2O2 HRP-luminol luminescence. inhibition, % (concentration not given with the values). 290,000 compounds, 3.8% hits. AID 485317;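 active = mean replicate inhibition above about 79%, with every replicate also reaching it, limit read from the data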
PREPL confirm: human PREPL inhibition, confirmation | recombinant PREPL, fluorescence polarization activity probe | AID 2803 | inhibition, % at 5.96 µM | 2,000 compounds, 67% hits | shares compounds with PREPL inhibitor;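 also: 0% = protein with DMSO and 100% = wells lacking protein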
* hit, by the source's call; i = inactive; · = no result shown. Rule as the data show it, unless noted: active = inhibition above about 43%; inactive = the rest.

SMILES | PREPL inhibitor | AI-2 QS mod | CHT block | CHT allo act | ALR inh | PREPL confirm
CCOc1ccc(C(=O)NCC(=O)OCCCC(=O)c2ccc(F)cc2)cc1OCC | 2 | · | · | · | 4 | ·
COc1cc(/C=C2/C(=N)N3C(=NC2=O)SN=C3S(C)(=O)=O)ccc1OC(=O)c1ccco1 | 62* | 29 | i | i | 70 | 80*
O=C(COC(=O)/C=C/c1ccc(Cl)cc1)Nc1cccc(S(=O)(=O)NC2=NCCCCC2)c1 | 44* | · | · | · | -1 | 35
O=C(C1=C[C@@H](c2ccc(C(F)(F)F)cc2)C[C@@H](OCCCCO)O1)N1CCN(Cc2ccc3c(c2)OCO3)CC1 | 70* | 7 | i | i | -2 | 60*
COc1ccc(-c2cc(-c3ccc(OC)c(OC)c3)n[nH]2)c(O)c1 | 46* | 8 | i | i | 13 | 29
COc1ccc(C2CC(c3cccc(OC)c3)n3nc(N)nc3N2)cc1 (stereo unspecified) | 46* | 19 | i | i | -6 | 52*
CCOC(=O)c1c(/N=C/c2cc(OC)cc([N+](=O)[O-])c2O)sc(C)c1C | 8 | 15 | i | i | 46 | ·
CCC(C)(C)n1nnnc1C(c1ccc2ncccc2c1)N1CCN(c2nc3ccccc3s2)CC1 (stereo unspecified) | 6 | 77 | i | i | -5 | ·
CCOC1=C/C(=C/c2c(N)n3nc(-c4ccccc4)sc3nc2=O)C=CC1=O | · | 21 | · | · | · | ·
O=C(Cn1ncc2c3ccccc3n(Cc3ccccc3F)c2c1=O)NCC1CCCO1 (stereo unspecified) | -7 | 16 | i | i | 2 | ·
CC(C)(C)[C@@H]1CCC(=O)N(CC[C@H](Sc2ccc(Br)cc2)c2ccccc2)CC1 | 11 | · | · | · | -9 | ·
COc1ccc2cc1Oc1ccc(cc1)CC1c3c(cc(OC)c4c3Oc3cc5c(cc3O4)CCNC5C2)CCN1C (stereo unspecified) | 51* | 33 | i | i | 13 | 52*
O=C(CN1CCN(c2ccccn2)CC1)Nc1cc(C(F)(F)F)ccc1Cl | 47* | 9 | i | i | -2 | 30
COc1cc(CNc2ccc3[nH]c(=O)[nH]c3c2)ccc1OCc1ccc(Cl)cc1 | 28 | 28 | i | i | 50 | ·
CCN1/C(=C/c2ccc3ccccc3[n+]2CC)C=Cc2ccccc21 | 47* | 16 | i | i | 63 | 49*
Nc1cc(C(=O)O)c(N)c2c1C(=O)c1ccccc1C2=O | 84* | 52 | i | i | 99* | 72*
COc1ccc(Cn2c(SCc3ccccc3C)nc3cc(OC)c(OC)cc3c2=N)cc1 | 62* | 19 | i | i | -14 | 59*
Cc1ccc(CN2C(=O)C(CC(C)C)Nc3ncnc(N4CCN(c5ccccc5)CC4)c32)cc1 (stereo unspecified) | -21 | · | · | · | -7 | ·
CC(C)c1ccc2nc(N)sc2c1 | 5 | 18 | i | i | -1 | ·
COc1ccc(C=NNc2ccc(S(=O)(=O)Nc3ccccc3C(=O)O)cc2[N+](=O)[O-])c(OC)c1 | 51* | · | · | · | 43 | 49*
O=C(CCCc1cccs1)Nc1nccs1 | 11 | 3 | i | i | 3 | ·
Cc1ccc(OCC(=O)NC2CCCC(C)C2C)c([N+](=O)[O-])n1 (stereo unspecified) | 3 | · | · | · | -14 | ·
COc1ccc(C(O)c2coc3ccc(O)c(CN(C)C)c23)cc1 (stereo unspecified) | 9 | 12 | i | i | 4 | ·
CCCC(C)NC(=O)C1c2ccccc2Oc2ccccc21 (stereo unspecified) | 1 | 27 | i | i | -10 | ·
Cc1ccsc1/C=N/N=C1\C(=O)Nc2ccccc21 | 53* | 20 | i | i | -5 | 52*
SMILES | PREPL inhibitor | AI-2 QS mod | CHT block | CHT allo act | ALR inh | PREPL confirm
CCc1c(C)[nH]n(-c2nc(-c3cccc([N+](=O)[O-])c3)cs2)c1=O | -2 | -2 | i | i | 24 | ·
C=CCC(O)(CC=C)CNC(=O)C1CCC(=O)N(CCCc2ccccc2)C1 (stereo unspecified) | 3 | 9 | i | i | 0 | ·
CCN(CC)CCn1c(=S)[nH]c2cc(C(=O)N3CC(C)CC(C)C3)ccc2c1=O (stereo unspecified) | 0 | 28 | i | i | 25 | ·
O=C(C1=C[C@@H](c2ccc(C(F)(F)F)cc2)C[C@@H](OCCCCO)O1)N1CCN(Cc2ccccc2)CC1 | 66* | 32 | i | i | · | 56*
c1ccc(N2CCN(c3nc(-c4ccccn4)nc4ccccc34)CC2)cc1 | 83* | 30 | i | i | 61 | 79*
COC(=O)c1c(C)[nH]c(C(=O)OCc2csc(CC(=O)Nc3ccccc3C)n2)c1C | 6 | · | · | · | 1 | ·
Cc1cc(C)c2c(N)c(-c3nc4ccccc4[nH]3)sc2n1 | 78* | 40 | i | i | 16 | 2
O=C(C1CCN(c2ncnc3c2nc2n3CCCCC2)CC1)N1CCN(c2cccc(Cl)c2)CC1 | 49* | · | i | i | -5 | 47*
C#CCOCCOCCOCCNc1nc(N2CCN(C(=O)CCCCCCCCCCNC(=O)[C@@H](CCSC)n3cc(CCO)nn3)CC2)nc(N2CCN(C(=O)CCCCCCCCCCNC(=O)[C@H](CO)n3cc(CCCCCN)nn3)CC2)n1 | 48* | · | i | i | -10 | 49*
COc1ccc(C(CC(=O)N2CCCC2)c2c(OC)cc(OC)c3ccc(=O)oc23)cc1 (stereo unspecified) | -1 | -3 | i | i | -9 | ·
O=C(Nc1ccccc1N1CCCC1)c1cccc(-c2cc3ccccc3oc2=O)c1 | 45* | 7 | i | i | 3 | 32
O=C(C1=C[C@@H](c2ccc(C(F)(F)F)cc2)C[C@@H](OCc2ccc(CO)cc2)O1)N1CCN(Cc2ccc3c(c2)OCO3)CC1 | 64* | 19 | i | i | 1 | 58*
CCN1CCc2c(sc(NC(=O)Nc3ccc(Cl)c(Cl)c3)c2C(N)=O)C1 | 70* | · | i | i | 54 | 54*
CCc1ccc2nc(NC(=O)C3CSC4(C)CCC(=O)N34)sc2c1 (stereo unspecified) | -4 | 26 | i | i | 1 | ·
CC(=O)NS(=O)(=O)c1ccc(NC(=O)c2cccc3ccccc23)cc1 | -5 | 11 | i | i | -53 | ·
C#CCOCCOCCOCCNc1nc(N2CCN(C(=O)C(Cc3ccc(O)cc3)n3cc(C(N)CC(C)C)nn3)CC2)nc(N2CCN(C(=O)C(Cc3cc4ccccc4[nH]3)n3cc(C(N)C(C)CC)nn3)CC2)n1 (stereo unspecified) | 51* | 21 | i | i | -35 | 51*
Cc1c(CCOC(=O)c2ccccc2)sc[n+]1CC(=O)c1ccc(Br)cc1 | 13 | 34 | i | i | · | ·
O=C(NC1CCCCC1)C1CCCN1S(=O)(=O)c1cccc2nsnc12 (stereo unspecified) | 7 | 28 | i | i | -1 | ·
CCCCCCCCCCCCCCCC[n+]1cccc(C(=O)N(CC)CC)c1 | 50* | 13 | i | i | -40 | 51*

From PubChem
